High-throughput results (PubChem)
Most compounds without a hit are left out; they make up all but 3.5% or so of the library.
MITF inh: human MITF inhibition, primary screen; inhibition, % at 2.6 µM; O75030; AID 1259374; AlphaScreen MITF homodimerization, bead proximity signal; 650,000 compounds, 0.91% hits; in the data active means inhibition above about 50%;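 further: 0% = vehicle wells with protein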
Target sequence (O75030 whole entry, looked up): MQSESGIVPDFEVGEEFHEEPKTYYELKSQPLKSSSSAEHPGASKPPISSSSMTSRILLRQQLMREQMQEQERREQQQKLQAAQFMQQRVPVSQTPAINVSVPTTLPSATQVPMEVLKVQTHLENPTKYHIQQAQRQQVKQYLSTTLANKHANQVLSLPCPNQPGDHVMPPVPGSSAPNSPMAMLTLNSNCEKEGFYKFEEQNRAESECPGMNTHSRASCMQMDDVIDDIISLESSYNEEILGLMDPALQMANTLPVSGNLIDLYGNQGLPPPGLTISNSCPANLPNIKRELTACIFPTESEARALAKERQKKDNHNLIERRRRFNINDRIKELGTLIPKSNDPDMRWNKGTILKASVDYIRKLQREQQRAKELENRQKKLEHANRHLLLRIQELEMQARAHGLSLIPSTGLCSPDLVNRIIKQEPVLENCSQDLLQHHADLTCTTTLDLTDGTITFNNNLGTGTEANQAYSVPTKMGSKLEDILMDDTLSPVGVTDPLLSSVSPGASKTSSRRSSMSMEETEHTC
TEAD-YAP block: TEAD-YAP interaction inhibition; HEK-TIYL cells, TEAD-Gal4/YAP UAS-luciferase luminescence; inhibition, % at 9.12 µM; 640,000 compounds, 1.4% hits; AID 1259422; in the data active means inhibition above about 32%;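 further: 0% = median of test compound wells and 100% = reference inhibitor wells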
GPR151 activ: activators of human GPR151 | PathHunter beta-arrestin GPR151 cells, luminescence | 650,000 compounds, 1% hits | Q8TDV0 | activation, % at 11.2 µM; in the data active means activation above about 4.9%;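 further: 0% = median of compound wells and 100% = cells with positive control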
FBW7 activator: activators of human E3 ligase FBW7 | Q969H0 | AlphaScreen FBW7–phospho-cyclin E peptide binding, activator screen | normalized activity (activation), % at 26.1 µM | 650,000 compounds, 0.13% hits; in the data active means normalized activity above about 1.9%;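 further: purified mutant Fbw7 with reduced substrate affinity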
GPR151 confirm: confirmation of human GPR151 activators | shares compounds with GPR151 activ | GPR151 PathHunter beta-arrestin cells, luminescence, 90 min; % of EA-reagent control over plate median | 6,700 tested, under 10 active | activation, % at 11.2 µM;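 active means mean percent activation across replicates above the confirmation screen cutoff of 4.91%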
GPR119 counter: counter-screen for GPR151 activators: effect on human GPR119; GPR119 PathHunter beta-arrestin cells, luminescence, 90 min; 0 = compound-well median, 100 = enzyme-acceptor control; shares compounds with GPR151 activ; AID 1508611; 6,700 compounds, 0.3% hits; activation, % at 11.2 µM;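 active means mean percent activation in the counterscreen above 29.09%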;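 further: counterscreen on off-target GPR119 to flag nonselective hits from the GPR151 activator screen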
An asterisk follows results filed as active; . = no result shown; ! = not active in a repeat.

SMILES | MITF inh | TEAD-YAP block | GPR151 activ | FBW7 activator | GPR151 confirm | GPR119 counter
O=[N+]([O-])c1ccc(C(O)CNCCCN2CCOCC2)cc1 (centres undefined) | -1.3 | 11.6 | 7.0* | -0.1 | -1.1 | -11.2
CC1CCCC(NS(=O)(=O)c2ccc(F)c(C(=O)Nc3cc(Cl)ccc3Cl)c2)C1C (centres undefined) | -12.1 | 2.3 | 7.3* | 0.0 | 0.2 | -1.3
Oc1ccc(CCNc2nc(NC3CCN(Cc4ccccc4)CC3)nc3c2ncn3-c2ccsc2)cc1 | 2.4 | 24.6 | 5.6* | -0.1 | 0.4 | 9.2
O=S(=O)(c1ccc(F)cc1)N1CCCN(Cc2c(F)cccc2F)CC1 | 8.3 | 2.8 | -0.8 | 0.1 | . | .
CN1C(=O)/C(=c2\sc3nc(=O)c(Cc4ccccc4)nn3c2=O)c2ccccc21 | 15.3 | 3.4 | 5.5* | 0.1 | 0.2 | 4.2
COc1cc(NC(=O)c2cc(Cl)ccc2[N+](=O)[O-])c(OC)cc1Cl | -0.3 | 5.8 | 1.1 | -0.2 | . | .
Cc1cc(NC(=O)CSc2nc3ccccc3c(=O)n2CC2CCC(C(=O)N3CCN(c4ccccc4)CC3)CC2)no1 (centres undefined) | -3.9 | -3.0 | 1.7 | 0.1 | . | .
C=CC1=C(C)c2cc3[n-]c(cc4nc(cc5[n-]c(cc1n2)c(C)c5CCC(=O)O)C(CCC(=O)O)=C4C)c(C)c3C=C.[Zn+2] | 25.8 | . | -0.7 | -0.3 | . | .
CCOc1ccc(/C=C2\N=C(c3cccc(Cl)c3)OC2=O)cc1 | 8.9 | 5.4 | 1.0 | 0.1 | . | .
O=C(NCC1CCCCC1)C1CCCN1C(=O)NC1CCCCC1 (centres undefined) | 3.9 | 2.6 | 0.4 | -0.1 | . | .
CC(C)OC(=O)c1ccc(SCC2CCCO2)c([N+](=O)[O-])c1 (centres undefined) | -2.0 | -25.0 | 9.0* | -0.3 | -0.3 | -7.4
CCC1CCCCN1S(=O)(=O)c1ccc(C(=O)Nc2nccs2)cc1 (centres undefined) | -4.0 | -1.4 | 5.1* | 0.4 | -0.2 | 1.6
O=C(Nc1cccc(C(F)(F)F)c1)c1cccnc1Cl | -5.9 | -1.1 | 0.5 | -0.1 | . | .
COc1ccc(CN2CCN(Cc3ccc(F)cc3)CC2)cc1OC | 25.6 | -2.9 | 0.7 | -0.4 | . | .
Cc1nc2ccccn2c1C(=O)N/N=C/c1ccc(Cl)cc1Cl | -8.5 | 11.3 | -0.2 | -0.1 | . | .
CCN(CC(=O)Nc1ccc(NC(C)=O)cc1)S(=O)(=O)/C=C/c1ccccc1 | 5.2 | -3.1 | 7.4* | 0.0 | 0.2 | 4.2
c1ccc(Nc2nc(NC3CC3)c3ncn(C4CCCCC4)c3n2)nc1 | 3.5 | 21.8 | 0.8 | -0.2 | . | .
CCCn1nnnc1SCC(=O)Nc1cccc(NC(C)=O)c1 | -8.0 | -2.6 | 5.2* | -0.1 | 1.5 | 7.5
COc1cc(OC)c(OC)cc1CN1CCN(C(=O)c2cccc(Cl)c2)CC1 | 25.9 | 1.2 | 0.1 | -0.1 | . | .
COc1ccc(/C=N/Nc2nnc(Cc3ccccc3)c(=O)[nH]2)cc1OC | 15.0 | 3.8 | -0.1 | 0.0 | . | .
O=S(=O)(c1ccc(Br)c2ccccc12)n1ccnc1 | 2.1 | 0.5 | -0.6 | -0.1 | . | .
COc1ccc(C2=NN(C(C)=O)C(c3ccccc3)C2)cc1OC (centres undefined) | 9.8 | -17.3 | 1.1 | 0.5 | . | .
COc1cccc(/C=N\NC(=O)c2cc(C(C)(C)C)[nH]n2)c1O | 22.4 | 68.9* | 5.8* | -0.6 | 0.8 | 3.7
Cc1ccc2c(CC(=O)Nc3nccs3)coc2c1 | 9.3 | -37.8 | -0.8 | 0.0 | . | .
CC(=O)C1=C(O)C(=O)N(c2nc3ccccc3s2)C1c1ccccc1F (centres undefined) | 15.0 | -77.4 | 0.9 | 0.2 | . | .
SMILES | MITF inh | TEAD-YAP block | GPR151 activ | FBW7 activator | GPR151 confirm | GPR119 counter
Cc1ccc(CNC(=O)CSc2nc3ccsc3c(=O)n2NC(=O)COc2ccccc2Br)cc1 | 7.2 | 2.1 | -1.6 | 0.1 | . | .
COc1cc(/C=C(/C(=O)OCC(N)=O)c2ccc(-c3ccccc3)cc2)cc(OC)c1OC | 7.0 | 0.9 | 5.1* | -0.2 | -0.3 | -6.9
COc1ccc(NC(=O)C2CCC(Cn3c(=S)[nH]c4ccccc4c3=O)CC2)cc1 (centres undefined) | -6.3 | -11.3 | 7.0* | 0.0 | 0.0 | -11.3
COc1ccc(C/C(N)=N/OC(=O)Cc2ccccc2)cc1 | 0.4 | -6.6 | -0.9 | 0.4 | . | .
CC1CCCN(c2c(-c3ccc(Cl)cc3)c(=O)c2=O)C1 (centres undefined) | -3.0 | 9.6 | 5.9* | -0.1 | 0.6 | -4.9
O=C(c1nc2sccn2c1CNCC(c1cccnc1)N1CCOCC1)N1CCCC1 (centres undefined) | 6.1 | 13.2 | 9.8* | 0.0 | -0.2 | -1.4
CNC(=S)N(CCc1ccc(S(N)(=O)=O)cc1)C1CC(=O)N(c2ccccc2)C1=O (centres undefined) | 14.4 | 12.8 | -0.2 | 0.8 | . | .
COc1cccc(CN2CCN(Cc3cccc(OCCO)c3)CC2CCO)c1 (centres undefined) | -2.9 | 8.7 | 5.2* | -0.2 | 0.0 | 0.5
Cc1ccc(S(=O)(=O)N2C(=O)CCC2C(=O)O/N=C(\N)c2ccccc2)cc1 (centres undefined) | 5.4 | -10.3 | 8.4* | -0.1 | -0.3 | -4.2
O=C(NCc1nc(-c2ccccc2)no1)c1cc(Br)ccc1Cl | 3.3 | 7.3 | 5.3* | 0.0 | 0.5 | 1.2
COc1ccc(C(=O)N/C(=C/c2cccc([N+](=O)[O-])c2)C(=O)Nc2cc(Cl)ccc2C)c(Cl)c1 | -11.0 | -7.8 | 11.6* | 0.0 | -0.3 | -6.0
CCOC(=O)c1[nH]c(C)c(/C(C)=N\Nc2ccc([N+](=O)[O-])cc2[N+](=O)[O-])c1C | -1.2 | -3.9 | -0.2 | -0.1 | . | .
O=C(O)C1CC=C(Cl)CC1C(=O)Nc1ccc(Cl)cc1[N+](=O)[O-] (centres undefined) | 9.2 | -6.4 | 0.9 | 0.8 | . | .
O=C(C1CCCN(Cc2cccc(Cl)c2)C1)N1CCCCC1 (centres undefined) | 44.2 | -2.6 | 0.8 | 0.0 | . | .
CCC(CC)C(=O)O/N=C(\N)Cc1ccc(OC)cc1 | 12.3 | 3.4 | 9.3* | -0.3 | 0.6 | -0.9
N#Cc1c(N)nc(SCC(=O)O)c(C#N)c1-c1ccc(O)cc1 | -8.6 | -2.7 | 4.6 | 0.1 | . | .
COc1cc(Nc2nc(NCCCN3CCCC3=O)c3ncn(CCN4CCCC4=O)c3n2)cc(OC)c1OC | 3.9 | -0.4 | 6.5* | -0.2 | 0.0 | -7.5
CC1(C)CC(N(Cc2cccs2)C(=O)c2ccco2)CCO1 (centres undefined) | 15.4 | -3.6 | 9.3* | 0.0 | -2.0 | -16.3
CCNc1ncc(C)c(NCc2cccc(C(F)(F)F)c2)n1 | -4.8 | 22.9 | 3.1 | -0.2 | . | .
O=C(c1ccco1)N1CCN(c2nccn3c(-c4cccc(Cl)c4)cnc23)CC1 | 18.0 | -0.6 | 6.9* | 0.1 | 1.3 | 21.4
O=C(COC(=O)c1cccnc1Cl)NC1CCCC1 | -1.8 | 1.3 | -0.9 | 0.0 | . | .
Cc1cccc2cc(-c3nc4ccccc4[nH]3)c(=O)oc12 | 12.1 | -42.9 | 0.2 | 0.2 | . | .
O=C(NCCc1ccccc1)C(F)(F)C(F)F | 6.2 | 0.4 | 19.0* | -0.2 | -0.4 | 1.5
O=C(COc1ccc(Cl)cc1)Nc1ccccn1 | -20.5 | 48.6* | 9.2* | 0.1 | 0.5 | -51.2
COc1ccccc1CCNS(=O)(=O)c1cn(C)c(=O)n(C)c1=O | -4.0 | 5.7 | 3.0 | 0.3 | . | .
c1cc(-c2nc3ccc(Nc4nccc(-c5cncc(N6CCOCC6)c5)n4)cc3o2)ccn1 | 3.5 | -2.9 | 1.7 | 0.0 | . | .
c1cncc(Nc2nc(NC3CC3)c3ncn(-c4ccsc4)c3n2)c1 | 5.3 | 10.8 | 1.5 | -0.1 | . | .
CC(=O)c1ccc(OCc2cc(C(=O)N(C)C(C)c3ccon3)no2)cc1 (centres undefined) | -19.0 | 1.5 | -2.0 | -0.1 | . | .
